# Measurements published in publication PMC11062922 (Nature Chemical Biology, 2023).
# Like-named read-outs stand apart in the source and are kept apart here.
# Columns and labels:
# Set-up in all cases: species or system human, MV4-11 + K-562 + COLO205 + SK-N-BE2 + OVCAR-8
# PI4KB = details: read-out: apparent Kd, n = 1
# EPHA7 = details: read-out: apparent Kd; compound concentrations: 100 nM and 1000 nM (sheet 'Samples'), CATDS: 1.2240200797628401E-2; n = 1
# GRK6 = details: read-out: apparent Kd, n = 1
# PIK3CB = details: read-out: apparent Kd, compound concentrations: 100 nM and 1000 nM (sheet 'Samples'), n = 1
# PIM3 = details: read-out: apparent Kd, compound concentrations: 100 nM and 1000 nM (sheet 'Samples'), n = 1
# BMPR1A = details: read-out: apparent Kd, n = 1
# MAP3K1 = details: read-out: apparent Kd, n = 1
# ADRBK1 = details: read-out: apparent Kd, n = 1
# CAMK2B = details: read-out: apparent Kd, compound concentrations: 100 nM and 1000 nM (sheet 'Samples'), n = 1
# CDK4 = details: read-out: apparent Kd; compound concentrations: 100 nM and 1000 nM (sheet 'Samples'), CATDS: 3.2269694765046902E-2; n = 1
# MDN1 = details: read-out: apparent Kd, n = 1
# PLK1 = details: read-out: apparent Kd, compound concentrations: 100 nM and 1000 nM (sheet 'Samples'), n = 1
# ACVR2B = details: read-out: apparent Kd, n = 1
# NEK1 = details: read-out: apparent Kd; compound concentrations:100 nM and 1000 nM (sheet 'Samples'); n = 1
# CDK12 = details: read-out: apparent Kd; compound concentrations: 100 nM and 1000 nM (sheet 'Samples'), CATDS: 1.98005897918999E-2; n = 1
# MAP3K6 = details: read-out: apparent Kd; compound concentrations: 100 nM and 1000 nM (sheet 'Samples'), CATDS: 7.2828700738199706E-2; n = 1
# ZAK = details: read-out: apparent Kd, compound concentrations: 100 nM and 1000 nM (sheet 'Samples'), n = 1
# [1] = compound concentrations:100 nM and 1000 nM (sheet 'Samples')
structure (smiles),measurement,setting,value
Cc1cccc(Nc2nc(N[C@H]3CCNC3)ncc2C(N)=O)c1.Cl [GSK2197149A],potency estimated from few doses,PI4KB; [1],892 nM
CCn1c(-c2cccnc2O)nc2cnccc21 [SB-736715],potency estimated from few doses,EPHA7,2080 nM
same,potency estimated from few doses,"GRK6; compound concentrations: 100 nM and 1000 nM (sheet 'Samples'), CATDS: 1.19944612945155E-2",2190 nM
same,potency estimated from few doses,PIK3CB; CATDS: 1.6268370150171501E-2,1100 nM
same,potency estimated from few doses,PIM3; CATDS: 1.44947330035029E-2,1390 nM
CNCc1ccc(-c2cc(-c3nc(-c4ccc(S(=O)(=O)C(C)C)cc4)cnc3N)on2)cc1 [VE-822],potency estimated from few doses,BMPR1A; [1],764 nM
same,potency estimated from few doses,MAP3K1; [1],1260 nM
O=C(O)C(F)(F)F.O=c1[nH]ccc2nc(N[C@@H]3CCNC3)nc(Nc3ccc4c(c3)S(=O)(=O)CC4)c12 [GSK2181306A],potency estimated from few doses,PIM3; CATDS: 5.1317659487183503E-2,36.4 nM
Cc1cc(-c2ccnc(Nc3cccc(C#N)c3)n2)cc(C)c1O [GSK1440913A],potency estimated from few doses,"ADRBK1; compound concentrations: 100 nM and 1000 nM (sheet 'Samples'), CATDS: 7.8557926604231804E-2",1430 nM
Cc1ccccc1C1=C(c2cn(C)c3ccccc23)C(=O)NC1=O [RO0317612-000],potency estimated from few doses,CAMK2B; CATDS: 0.21692870054448801,479 nM
Cl.Cl.NC(CNC(=O)c1cc(Br)c(-c2ccnc3[nH]ccc23)s1)c1ccccc1.NC(CNC(=O)c1cc(Br)c(-c2ccnc3[nH]ccc23)s1)c1ccccc1 (stereo not drawn) [GSK1322949A],potency estimated from few doses,CDK4,1030 nM
same,potency estimated from few doses,"MDN1; compound concentrations: 100 nM and 1000 nM (sheet 'Samples'), CATDS: 2.3593450099353701E-2",2300 nM
same,potency estimated from few doses,PLK1; CATDS: 2.70929722302506E-2,1550 nM
COc1cc[nH]c1/C=C1\C(=O)Nc2ccc(F)c(C#CC3(O)CCNCC3)c21.Cl [RO0282986-001],potency estimated from few doses,CAMK2B; CATDS: 2.6528417916085501E-2,123 nM
CNc1cc(-c2ccc3c(N)n[nH]c3c2)nc(N)n1 [GSK2224810A],potency estimated from few doses,ACVR2B; [1],1190 nM
CC(C)Oc1ccc2c(-c3ccnc(Nc4ccc(N5CCN(C)CC5)cc4)n3)cnn2n1 [GW696155X],potency estimated from few doses,NEK1,1130 nM
COc1ccc(-c2cc3c(N)ncnc3o2)cc1 [GW642138X],potency estimated from few doses,"ADRBK1; compound concentrations: 100 nM and 1000 nM (sheet 'Samples'), CATDS: 0.10043155858125399",1820 nM
NS(=O)(=O)c1ccc(NC=C2C(=O)Nc3ccc4ncsc4c32)cc1 [GW589933X],potency estimated from few doses,CDK12,1010 nM
Cl.Cl.NCC(NCc1ccc(-c2ccnc3[nH]ccc23)s1)c1ccccc1.NCC(NCc1ccc(-c2ccnc3[nH]ccc23)s1)c1ccccc1 (stereo not drawn) [GSK1321565A],potency estimated from few doses,GRK6; [1],1600 nM
Nc1nc(-c2ccc3c(N)n[nH]c3c2)cc(N2CCCC(NC(=O)c3ccccc3)C2)n1 (stereo not drawn) [GSK2286775B],potency estimated from few doses,ADRBK1; [1],2050 nM
same,potency estimated from few doses,MDN1; [1],1290 nM
CC(C)N1CC(=O)N(C)c2cnc(Nc3cccc(S(=O)(=O)CCN4CCOCC4)c3)nc21 [BI00009348],potency estimated from few doses,"MAP3K1; compound concentrations: 100 nM and 1000 nM (sheet 'Samples'), CATDS: 5.2672429134220697E-2",1560 nM
same,potency estimated from few doses,MAP3K6,698 nM
same,potency estimated from few doses,ZAK; CATDS: 5.0114665499168799E-2,1820 nM
CCC(CC)(CC)n1cnc2c(N)ncnc21 [SKF-97620],potency estimated from few doses,"PI4KB; compound concentrations: 100 nM and 1000 nM (sheet 'Samples'), CATDS: 7.0031928225578105E-2",170 nM
same,potency estimated from few doses,PIK3CB; CATDS: 4.8769305637968503E-2,337 nM
same,potency estimated from few doses,PLK1; CATDS: 2.3248772158463601E-2,2300 nM
Cl.Oc1cccc(Nc2ccnc3cc(-c4ccncc4)ccc23)c1 [GW494601A],potency estimated from few doses,"ACVR2B; compound concentrations: 100 nM and 1000 nM (sheet 'Samples'), CATDS: 0.269416694406998",2.16 nM
same,potency estimated from few doses,"BMPR1A; compound concentrations: 100 nM and 1000 nM (sheet 'Samples'), CATDS: 2.7920432625818298E-2",313 nM
same,potency estimated from few doses,ZAK; CATDS: 1.9718010562251101E-2,1580 nM
